High-throughput results: PubChem BioAssay, Broad Institute
FGF22 binding: binders of recombinant human FGF22 by thermal shift; Q9HCT0; SYPRO orange fluorescence; percent of sucrose octasulfate shift, DMSO zero; activity (Tm shift, normalised), % at 9.99 µM; hit rate 1.5% among 340,000;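 active = mean Tm shift, scaled 0 neutral to 100 positive control, at about 1.3% or above, every replicate too, limit read from the data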
dFosB act: enhances mouse delta FosB homodimer DNA binding; P13346; activation, % at 25 µM; hit rate 0.99% among 340,000; purified delta FosB, TAMRA-CDK5 oligo fluorescence polarization; percent of positive-control signal above neutral wells;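 active = mean activation above about 17%, with every replicate also reaching it, limit read from the data, passing the limit was not always enough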
CDK5 inh: inhibitors of human CDK5/p35 kinase. Q00535+Q15078. Recombinant CDK5/p35, ADP-Glo luminescence, 60 min. inhibition, % at 10 µM. hit rate 0.01% among 330,000;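 active = highest replicate inhibition of at least 50% and at least 75% of replicates reaching 50%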
SIRT5 inh: blocks human SIRT5 desuccinylation of peptide. inhibition, % at 15 µM. Purified SirT5, succinyl-peptide AMC, trypsin-coupled fluorescence. Q9NXA8. hit rate 1.1% among 330,000; in the data active = inhibition above about 15%
PvdQ inh: blocks Pseudomonas aeruginosa PvdQ acylase activity; inhibition, % at 10 µM; AID 488965; purified PvdQ acylase, fluorescence plate reader; hit rate 0.063% among 340,000; in the data active = inhibition above about 30%, passing the limit was not always enough
PglD inh: blocks C. jejuni PglD acetyltransferase activity | inhibition, % at 12.5 µM | purified PglD enzyme, DTNB colorimetric CoA detection | hit rate 0.098% among 360,000 | AID 602405; in the data active = inhibition above about 16%, passing the limit was not always enough
A number is an active result. Rows were chosen to be rich in hits. Some 2.8% of all compounds tested hit in one or more screens of this group.

How did COc1ccccc1-c1ccc(C2[C@@H]3CN(S(=O)(=O)c4ccc(F)cc4)C[C@H]2N3)cc1 (stereo partly drawn) do in these assays?
SIRT5 inh: inactive

What do the screens show for `COc1ccc(C(C(=O)NC(C)(C)C)N(CCO)C(=O)CCC(=O)Nc2cc(C)on2)cc1` (stereo not drawn)?
FGF22 binding: 43; dFosB act: inactive; CDK5 inh: inactive; SIRT5 inh: inactive; PvdQ inh: inactive; PglD inh: inactive

How did C[C@H]1CN([C@@H](C)CO)C(=O)Cc2cc(NS(=O)(=O)c3ccc(F)cc3)ccc2O[C@@H]1CN(C)Cc1ccc(Oc2ccccc2)cc1 do in these assays?
FGF22 binding: inactive; SIRT5 inh: inactive; PglD inh: inactive

What do the screens show for `Nc1nc2ccc(Cl)cc2[nH]1`?
FGF22 binding: 43.2; dFosB act: inactive; CDK5 inh: inactive; PvdQ inh: inactive; PglD inh: inactive

Results for CCOC(=O)C1=C(C)NC(SCc2cc(=O)[nH][nH]2)=C(C#N)C1c1cccs1 (stereo not drawn) ?
FGF22 binding: inactive; dFosB act: inactive; CDK5 inh: inactive; SIRT5 inh: 20.0; PvdQ inh: inactive; PglD inh: inactive

Results for O=C(CCC(=O)Nc1ccc(F)cc1)N/N=C/c1ccc(Br)cc1 ?
FGF22 binding: inactive; dFosB act: inactive; CDK5 inh: inactive; SIRT5 inh: inactive; PvdQ inh: inactive; PglD inh: inactive

Results for O=C(CN1C(=O)/C(=C/c2cccc(Br)c2)SC1=S)Nc1cccnc1 ?
FGF22 binding: 44; dFosB act: inactive; CDK5 inh: inactive; SIRT5 inh: inactive; PvdQ inh: inactive; PglD inh: inactive

How did CCNC(=O)COC(=O)CCC(=O)c1cccs1 do in these assays?
FGF22 binding: inactive; dFosB act: inactive; CDK5 inh: inactive; SIRT5 inh: inactive; PvdQ inh: inactive

How did COc1ccc(NC(=O)Nc2ccc3c(c2)C(=O)N([C@H](C)CO)C[C@@H](C)[C@@H](CN(C)Cc2ccc(C(=O)Nc4ccccc4N)cc2)O3)cc1 do in these assays?
FGF22 binding: inactive; SIRT5 inh: inactive; PglD inh: inactive

Results for CNC(=O)C[C@H]1CC[C@@H]2[C@H](COC[C@@H](O)CN2Cc2ccncc2)O1 ?
FGF22 binding: inactive; SIRT5 inh: inactive; PglD inh: inactive

What do the screens show for `N#C[C@@H]1[C@@H](c2ccccc2C2=CCCCC2)[C@H](CO)N1C(=O)NC1CCCCC1`?
SIRT5 inh: inactive

What do the screens show for `COc1cc(C)c(C(=O)Oc2cc(C)c(C(=O)O)c(O)c2C)c(O)c1C`?
FGF22 binding: 1.6; dFosB act: inactive; CDK5 inh: inactive; SIRT5 inh: inactive; PvdQ inh: inactive; PglD inh: inactive

What do the screens show for `C[C@H]1CN([C@@H](C)CO)S(=O)(=O)c2ccc(C#CC3CCCC3)cc2O[C@@H]1CN(C)C(=O)Nc1cc(F)ccc1F`?
FGF22 binding: inactive; SIRT5 inh: 20; PglD inh: inactive

How did CC(C)c1cccc(C(C)C)c1NC(=O)CNCC(O)c1ccccc1 (stereo not drawn) do in these assays?
FGF22 binding: inactive; dFosB act: inactive; CDK5 inh: inactive; SIRT5 inh: inactive; PvdQ inh: inactive; PglD inh: inactive

Results for O=C(CN1CCOCC1)Nc1cccc(S(=O)(=O)N2CCCCCC2)c1 ?
FGF22 binding: inactive; dFosB act: inactive; CDK5 inh: inactive; SIRT5 inh: inactive; PvdQ inh: inactive

Results for CO[C@H]1CN(C)C(=O)c2ccc(NC(=O)C3CCC3)cc2OC[C@H](C)N(C(=O)CN(C)C)C[C@@H]1C ?
FGF22 binding: inactive; SIRT5 inh: inactive

How did Cc1cccc(-c2cc(N3CCCN(C)CC3)n3nccc3n2)c1 do in these assays?
FGF22 binding: inactive; SIRT5 inh: inactive; PglD inh: inactive

Results for CCCCNc1ccc(C(F)(F)F)cc1S(=O)(=O)NCCc1ccc(F)cc1 ?
FGF22 binding: 20.5; dFosB act: inactive; CDK5 inh: inactive; PvdQ inh: inactive; PglD inh: inactive

Results for COc1ccccc1C(CC(=O)c1ccccc1)C(=O)c1ccccc1 (stereo not drawn) ?
FGF22 binding: inactive; SIRT5 inh: 17
